The campaign covered roughly 5,500 compounds. About 2,000 (36%) were called active. Another 18% or so got no clear call; they are omitted. Rule as the data show it: active = normalized growth mostly below about 0.91 (no sharp cut-off); inconclusive = no clear call, values can overlap the other calls; inactive = mostly above about 0.92. Some of the results follow.
Test: chemical genetic growth profiling, strain panel (AID 1159580);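 also: tested at 20 µM; growth read once vehicle control cultures reached saturation at 30 °C; 1 = growth at the plate median or of vehicle wells; lower values mean less growth of the strain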
Settings: S. cerevisiae deletion strains, growth OD

Measured: normalized growth

FC(F)(F)C(Cl)Br (configuration not stated)
inactive: locus YAL021C, strain ccr4, hits give low values 1.02 | locus YAL026C, strain drs2, hits give low values 1.03 | locus YAL030W, strain snc1, hits give low values 1.02 | locus YBL061C, strain skt5, hits give low values 1.02 | locus YBR009C, strain hhf1, hits give low values 1.04 | locus YBR023C, strain chs3, hits give low values 1.03 | locus YBR171W, strain sec66, hits give low values 1.05 | locus YBR231C, strain swc5, hits give low values 1.03 | locus YBR279W, strain paf1, hits give low values 1.03 | locus YCL011C, strain gbp2, hits give low values 1.03 | locus YCL016C, strain dcc1, hits give low values 1.02 | locus YCL061C, strain MRC1, hits give low values 1.02 | locus YCL069W, strain vba3, hits give low values 1.02 | locus YCR088W, strain abp1, hits give low values 1.02 | locus YDL005C, strain med2, hits give low values 1.03 | locus YDL040C, strain nat1, hits give low values 1.02 | locus YDR001C, strain nth1, hits give low values 1.01 | locus YDR069C, strain doa4, hits give low values 1.02 | locus YDR137W, strain rgp1, hits give low values 1.07 | locus YDR159W, strain sac3, hits give low values 1.04 | locus YDR195W, strain ref2 1.05 | locus YDR297W, strain sur2, hits give low values 1.01 | locus YDR334W, strain swr1, hits give low values 1.02 | locus YDR335W, strain msn5, hits give low values 1.02 | locus YDR392W, strain spt3, hits give low values 1.01 | locus YEL003W, strain gim4, hits give low values 1.02 | locus YEL037C, strain rad23, hits give low values 0.997 | locus YEL061C, strain CIN8 (second series), hits give low values 1.02 | locus YER015W, strain faa2, hits give low values 1.02 | locus YER016W, strain bim1, hits give low values 1.04 | locus YER111C, strain swi4, hits give low values 1.03 | locus YER155C, strain BEM2 (second series), hits give low values 1.02 | locus YFR010W, strain ubp6, hits give low values 1.03 | locus YGL167C, strain pmr1, hits give low values 1.04 | locus YGL173C, strain kem1, hits give low values 1.02 | locus YGL227W, strain vid30, hits give low values 1.04 | locus YGL240W, strain doc1, hits give low values 1.02 | locus YGL253W, strain hxk2, hits give low values 1.02 | locus YHR013C, strain ard1, hits give low values 1.02 | locus YHR027C, strain rpn1, hits give low values 1.03 | locus YHR142W, strain chs7, hits give low values 1.03 | locus YJL092W, strain hpr5, hits give low values 1.01 | locus YJL095W, strain BCK1 (second series), hits give low values 1.01 | locus YJL115W, strain asf1, hits give low values 1.01 | locus YJL129C, strain trk1, hits give low values 1.06 | locus YJL154C, strain vps35, hits give low values 1.02 | locus YJL164C, strain tpk1, hits give low values 1.02 | locus YJL166W, strain qcr8, hits give low values 1.03 | locus YJL187C, strain SWE1, hits give low values 1.03 | locus YKL160W, strain elf1, hits give low values 1.02 | locus YKR026C, strain gcn3, hits give low values 1 | locus YKR091W, strain srl3, hits give low values 1.02 | locus YLL001W, strain dnm1, hits give low values 1.01 | locus YLL026W, hits give low values 1.02 | locus YLL041C, strain sdh2, hits give low values 1.02 | locus YLR027C, strain aat2, hits give low values 1.02 | locus YLR221C, strain rsa3, hits give low values 1.02 | locus YLR258W, strain gsy2, hits give low values 1.02 | locus YLR262C, strain YPT6 (second series), hits give low values 1.04 | locus YLR320W, strain mms22, hits give low values 1.03 | locus YLR342W, strain FKS1, hits give low values 1.02 | locus YLR357W, strain rsc2, hits give low values 1.07 | locus YLR370C, strain arc18, hits give low values 1.03 | locus YLR384C, strain iki3, hits give low values 1.02 | locus YML120C, strain ndi1, hits give low values 1.03 | locus YMR058W, strain fet3, hits give low values 1.02 | locus YMR125W, strain sto1, hits give low values 1.02 | locus YMR129W, hits give low values 1.03 | locus YMR205C, strain PFK2, hits give low values 1.03 | locus YMR231W, strain pep5, hits give low values 1.02 | locus YNL071W, strain lat1, hits give low values 1.03 | locus YNL209W, strain ssb2, hits give low values 1.02 | locus YNL248C, strain rpa49, hits give low values 1.03 | locus YNL322C, strain KRE1 (second series), hits give low values 1.02 | locus YNR049C, strain mso1, hits give low values 1.02 | locus YOR001W, strain rrp6, hits give low values 1.04 | locus YOR070C, strain gyp1, hits give low values 1.01 | locus YOR080W, strain dia2, hits give low values 1.02 | locus YOR083W, strain WHI5, hits give low values 1.01 | locus YOR106W, strain vam3, hits give low values 1.04 | locus YOR265W, strain rbl2, hits give low values 1.03 | locus YOR270C, strain vph1, hits give low values 1.08 | locus YOR290C, strain snf2, hits give low values 1.04 | locus YPL051W, strain arl3, hits give low values 1.04 | locus YPL078C, strain atp4, hits give low values 1.02 | locus YPL106C, strain sse1, hits give low values 1.02 | locus YPL240C, strain hsp82, hits give low values 1.02
